# Reference: PubChem BioAssay AID623870 (Broad Institute, 2012)
# In all, about 390,000 compounds went through this assay and about 2,600 (0.67%) were called active.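 The calls were made as follows: active = mean inhibition of replicates at least 50% and at least half of replicates each reaching 50%; inconclusive = half or more replicates reach 50% but mean below 50%; inactive = the rest.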 For the sample, actives were picked, then their nearest neighbours and some compounds at random.
# Target: Transforming acidic coiled-coil-containing protein 3 (Homo sapiens) (UniProt Q9Y6A5)
# Experiment: inhibitors of ARNT PAS-B binding to TACC3 – biochemical, AlphaScreen, single concentration, primary screen (AID 623870);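 also: 0% = complete ARNT plus TACC3 wells and 100% = ARNT alone without TACC3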
# Settings: AlphaScreen His-ARNT PAS-B/GST-TACC3 binding, luminescence; at 9.99 µM; stronger effect = higher value
row,SMILES,inhibition
1,O=C1N=c2ccccc2=C/C1=C\c1c(O)[nH]c(=S)[nH]c1=O,37% (active)
2,COc1cccc(-c2ccc3n(c2=O)C[C@@H]2[C@@H](CO)[C@H](C(=O)O)[C@H]3N2C(=O)c2cnccn2)c1,-0.13% (inactive)
3,OC[C@@H]1[C@H]2c3ccccc3NC[C@H]2N1Cc1cccnc1,5.28% (inactive)
4,CCCCC(=O)N/N=C/c1c(O)n(-c2ccccc2)c(=O)[nH]c1=O,65.6% (active)
5,O=c1[nH]c(=S)n(C2CC2)c(O)c1/C=N/N1CCOCC1,-0.873% (inactive)
6,CCC(C)n1c(O)c(/C=N/Nc2nc3c(c(=O)n(C)c(=O)n3C)n2C)c(=O)[nH]c1=S (stereo not given),65.4% (active)
7,CC(C)c1ccc(-n2c(O)c(/C=N/N3CCOCC3)c(=O)[nH]c2=S)cc1,6.63% (inactive)
8,COc1ccc(-c2ccc([C@H]3[C@H](CO)N4CCCCN(C(=O)Cc5ccncc5)C[C@@H]34)cc2)cc1,-8.67% (inactive)
9,Cc1ccc2c(c1)=C/C(=C\c1c(O)[nH]c(=O)[nH]c1=O)C(=O)N=2,13.7% (inactive)
10,O=C(Cc1ccccc1)N1CCCCN2[C@H](C1)[C@H](c1ccc(C#CC3(O)CCCC3)cc1)[C@@H]2CO,-2.57% (inactive)
11,CCc1nnc(NS(=O)(=O)c2ccc(N=Cc3c(O)n(-c4ccccc4)c(=O)[nH]c3=O)cc2)s1,-4.6% (inactive)
12,C[C@@H]1CN([C@H](C)CO)C(=O)CCCn2cc(nn2)CO[C@@H]1CN(C)C(=O)Oc1cccc2ccccc12,-8.62% (inactive)
13,C/C=C/c1ccc([C@H]2[C@H](CO)N3CCCCN(C(=O)Cc4ccncc4)C[C@@H]23)cc1,1.93% (inactive)
14,O=C(O)[C@@H]1[C@@H](CO)[C@@H]2Cn3c(ccc(-c4ccccc4F)c3=O)[C@H]1N2C(=O)c1cccnc1,8.55% (inactive)
15,O=C(N/N=C/c1c(O)n(C2CC2)c(=S)[nH]c1=O)c1ccccc1Cl,68.5% (active)
16,CC/C(=N\NC(=O)c1ccccc1O)c1c(O)n(Cc2ccccc2)c(=O)[nH]c1=O,6.78% (inactive)
17,COc1ccccc1N=Nc1c(O)[nH]c(=S)[nH]c1=O,-1.81% (inactive)
18,O=C(N/N=C/c1c(O)n(C2CC2)c(=S)[nH]c1=O)c1ccccc1,62.7% (active)
19,O=C(Cc1ccccn1)N1CCCCN2[C@H](C1)[C@H](c1ccc(-c3ccccc3F)cc1)[C@@H]2CO,10.9% (inactive)
20,O=c1[nH]c(=O)n(CCc2ccccc2)c(O)c1/C=N/N1CCOCC1,0.078% (inactive)
21,COC(=O)[C@H]1[C@H](CO)[C@H]2Cn3c(ccc(-c4cccc(F)c4)c3=O)[C@@H]1N2Cc1ccccc1,-0.694% (inactive)
22,Cc1cccc(-n2c(O)c(/C=N/N3CCOCC3)c(=O)[nH]c2=S)c1,-0.608% (inactive)
23,O=c1[nH]c(=O)n(-c2ccc(F)cc2)c(O)c1C=NCCN1CCCCC1,-1.3% (inactive)
24,O=C(Cc1ccccc1)N1CCCCN2[C@H](CO)[C@H](c3ccc(C#Cc4ccccc4)cc3)[C@H]2C1,3.71% (inactive)
25,O=C(Cc1ccncc1)N1CCCCN2[C@@H](CO)[C@H](c3ccc(C#CC4(O)CCCC4)cc3)[C@@H]2C1,-1.41% (inactive)
26,CCOC(=O)[C@@H]1[C@@H]2NC(=O)N[C@@]1(C)Oc1ccccc12,1.64% (inactive)
27,O=C(N/N=C/c1c(O)n(Cc2ccccc2)c(=O)[nH]c1=O)c1ccccc1,70.1% (active)
28,COc1ccccc1-n1c(O)c(C=NC2CC2)c(=O)[nH]c1=O,4.19% (inactive)
29,COc1ccc(C#Cc2ccc([C@H]3[C@H](CO)N4CCCCN(C(=O)Cc5ccccc5)C[C@@H]34)cc2)cc1,-4.42% (inactive)
30,COC(=O)[C@@H]1[C@@H](CO)[C@@H]2Cn3c(ccc(C4=CCCCC4)c3=O)[C@H]1N2CC1CC1,-4.97% (inactive)
